The values below come from the supplement of paper PMC11732987, “Enantioselective OTUD7B fragment discovery through chemoproteomics screening and high-throughput optimisation” (Communications Chemistry, 2025).

Values without a mark were called inactive.

Common to all, as to assay: log2 ratio of Biotin-Ahx-Ub-VS probe labelling (fragment/DMSO); higher = less target engagement (more negative = stronger competition), active = hit call of the paper (q ≤ 0.05, log2 ratio ≤ -1)
Details in all cases: compound concentration: 200 uM; treatment time: 3 h

The target in one test is T1, USP19 (UniProt O94966).
T1 sequence (whole entry): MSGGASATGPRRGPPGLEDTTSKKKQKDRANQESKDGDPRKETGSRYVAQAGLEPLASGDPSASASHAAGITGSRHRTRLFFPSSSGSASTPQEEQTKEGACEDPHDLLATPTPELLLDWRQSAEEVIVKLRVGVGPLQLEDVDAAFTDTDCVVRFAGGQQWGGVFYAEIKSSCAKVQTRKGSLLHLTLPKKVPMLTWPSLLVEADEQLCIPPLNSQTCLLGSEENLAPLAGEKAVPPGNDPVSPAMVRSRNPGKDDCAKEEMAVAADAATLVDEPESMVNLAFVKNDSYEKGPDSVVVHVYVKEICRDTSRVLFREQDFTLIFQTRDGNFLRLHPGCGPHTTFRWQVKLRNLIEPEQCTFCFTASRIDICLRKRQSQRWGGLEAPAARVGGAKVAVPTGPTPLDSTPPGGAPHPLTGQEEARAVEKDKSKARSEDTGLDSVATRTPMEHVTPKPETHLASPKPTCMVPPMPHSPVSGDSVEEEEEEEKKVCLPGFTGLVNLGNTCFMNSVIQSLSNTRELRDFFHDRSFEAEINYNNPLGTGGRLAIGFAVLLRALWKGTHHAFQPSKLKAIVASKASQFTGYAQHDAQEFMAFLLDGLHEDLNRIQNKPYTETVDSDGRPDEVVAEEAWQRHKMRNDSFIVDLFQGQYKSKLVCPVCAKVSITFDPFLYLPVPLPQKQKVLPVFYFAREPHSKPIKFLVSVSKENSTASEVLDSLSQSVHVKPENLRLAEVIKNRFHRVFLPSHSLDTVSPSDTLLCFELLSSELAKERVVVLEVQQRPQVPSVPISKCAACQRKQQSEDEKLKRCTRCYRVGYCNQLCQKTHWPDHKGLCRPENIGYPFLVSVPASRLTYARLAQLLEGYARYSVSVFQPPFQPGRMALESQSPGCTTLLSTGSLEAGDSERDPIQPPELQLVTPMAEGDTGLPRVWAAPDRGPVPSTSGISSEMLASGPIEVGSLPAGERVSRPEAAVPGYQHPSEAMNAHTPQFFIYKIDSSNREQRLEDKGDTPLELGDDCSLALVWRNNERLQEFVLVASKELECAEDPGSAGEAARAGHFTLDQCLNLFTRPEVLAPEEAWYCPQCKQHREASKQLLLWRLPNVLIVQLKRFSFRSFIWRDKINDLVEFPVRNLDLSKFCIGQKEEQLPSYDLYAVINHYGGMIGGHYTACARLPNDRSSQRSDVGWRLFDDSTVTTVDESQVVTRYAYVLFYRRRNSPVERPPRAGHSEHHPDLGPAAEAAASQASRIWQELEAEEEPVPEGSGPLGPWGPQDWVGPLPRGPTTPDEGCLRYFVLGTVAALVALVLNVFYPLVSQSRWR
The procedure, abridged:
(§1)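 Labelled DUBs from HEK293T lysate were NeutrAvidin-enriched, digested with LysC and trypsin, and run by diaPASEF LC-MS/MS. Before that, each 495 µg sample in Tris/CHAPS/IGEPAL buffer with protease inhibitors was treated in triplicate with fragment at 200 µM or vehicle for 3 h, then with Biotin-Ahx-Ub-VS at 0.5 µM final for 1 h. Values are average log2 ratios of fragment over vehicle by unpaired t-test, based on global-median-normalised Spectronaut label-free quantities from proteins with ≥2 unique peptides.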

In the next test the target is T2, USP22 (UniProt Q9UPT9).
T2 sequence (whole entry): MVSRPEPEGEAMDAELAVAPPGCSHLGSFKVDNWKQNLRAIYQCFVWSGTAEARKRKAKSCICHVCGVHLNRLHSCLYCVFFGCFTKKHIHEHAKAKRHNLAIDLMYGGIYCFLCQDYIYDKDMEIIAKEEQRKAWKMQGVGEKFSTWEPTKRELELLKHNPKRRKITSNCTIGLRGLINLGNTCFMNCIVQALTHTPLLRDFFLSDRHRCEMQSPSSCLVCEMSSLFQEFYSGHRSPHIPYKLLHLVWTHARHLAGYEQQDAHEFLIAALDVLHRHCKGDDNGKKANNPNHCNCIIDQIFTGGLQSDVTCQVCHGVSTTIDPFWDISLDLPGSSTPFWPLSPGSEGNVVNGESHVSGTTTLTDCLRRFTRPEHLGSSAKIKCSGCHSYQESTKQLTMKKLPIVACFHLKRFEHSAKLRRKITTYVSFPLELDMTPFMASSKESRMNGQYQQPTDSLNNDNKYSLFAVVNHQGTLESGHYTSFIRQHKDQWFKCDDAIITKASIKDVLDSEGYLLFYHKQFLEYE
The procedure, abridged:
as §1

The next test deals with USP24 (UniProt Q9UPU5). The procedure, abridged:
as §1

The target in the next test is T3, USP25 (UniProt Q9UHP3).
T3 sequence (whole entry): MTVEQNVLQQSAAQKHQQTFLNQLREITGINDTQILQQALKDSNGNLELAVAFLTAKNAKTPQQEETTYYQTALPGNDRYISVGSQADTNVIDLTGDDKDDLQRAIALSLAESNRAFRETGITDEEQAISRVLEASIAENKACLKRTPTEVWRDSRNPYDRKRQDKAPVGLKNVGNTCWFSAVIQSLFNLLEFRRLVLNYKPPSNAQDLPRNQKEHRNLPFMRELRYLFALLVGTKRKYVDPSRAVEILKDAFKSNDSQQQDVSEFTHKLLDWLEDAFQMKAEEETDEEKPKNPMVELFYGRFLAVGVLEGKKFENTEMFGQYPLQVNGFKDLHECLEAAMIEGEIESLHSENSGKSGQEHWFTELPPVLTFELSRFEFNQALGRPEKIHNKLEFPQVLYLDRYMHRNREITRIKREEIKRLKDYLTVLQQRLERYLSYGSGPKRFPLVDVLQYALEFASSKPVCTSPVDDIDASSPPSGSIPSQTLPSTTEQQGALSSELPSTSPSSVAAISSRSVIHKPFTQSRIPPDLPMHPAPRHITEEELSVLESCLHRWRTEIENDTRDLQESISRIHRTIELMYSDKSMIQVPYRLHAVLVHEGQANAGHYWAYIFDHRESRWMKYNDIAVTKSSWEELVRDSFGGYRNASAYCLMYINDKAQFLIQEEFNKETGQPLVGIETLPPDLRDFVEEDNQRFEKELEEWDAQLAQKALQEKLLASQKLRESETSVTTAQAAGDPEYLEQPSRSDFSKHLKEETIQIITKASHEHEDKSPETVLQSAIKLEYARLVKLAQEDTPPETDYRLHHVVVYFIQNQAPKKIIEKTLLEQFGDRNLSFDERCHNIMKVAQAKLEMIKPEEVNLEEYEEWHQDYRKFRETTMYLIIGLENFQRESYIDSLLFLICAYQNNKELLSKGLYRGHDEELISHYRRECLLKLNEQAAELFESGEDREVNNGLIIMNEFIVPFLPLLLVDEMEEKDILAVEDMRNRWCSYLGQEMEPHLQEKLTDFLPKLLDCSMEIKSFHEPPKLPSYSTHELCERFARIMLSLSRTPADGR
The procedure, abridged: as §1

A further test has as its target T4, USP28 (UniProt Q96RU2).
T4 sequence (whole entry): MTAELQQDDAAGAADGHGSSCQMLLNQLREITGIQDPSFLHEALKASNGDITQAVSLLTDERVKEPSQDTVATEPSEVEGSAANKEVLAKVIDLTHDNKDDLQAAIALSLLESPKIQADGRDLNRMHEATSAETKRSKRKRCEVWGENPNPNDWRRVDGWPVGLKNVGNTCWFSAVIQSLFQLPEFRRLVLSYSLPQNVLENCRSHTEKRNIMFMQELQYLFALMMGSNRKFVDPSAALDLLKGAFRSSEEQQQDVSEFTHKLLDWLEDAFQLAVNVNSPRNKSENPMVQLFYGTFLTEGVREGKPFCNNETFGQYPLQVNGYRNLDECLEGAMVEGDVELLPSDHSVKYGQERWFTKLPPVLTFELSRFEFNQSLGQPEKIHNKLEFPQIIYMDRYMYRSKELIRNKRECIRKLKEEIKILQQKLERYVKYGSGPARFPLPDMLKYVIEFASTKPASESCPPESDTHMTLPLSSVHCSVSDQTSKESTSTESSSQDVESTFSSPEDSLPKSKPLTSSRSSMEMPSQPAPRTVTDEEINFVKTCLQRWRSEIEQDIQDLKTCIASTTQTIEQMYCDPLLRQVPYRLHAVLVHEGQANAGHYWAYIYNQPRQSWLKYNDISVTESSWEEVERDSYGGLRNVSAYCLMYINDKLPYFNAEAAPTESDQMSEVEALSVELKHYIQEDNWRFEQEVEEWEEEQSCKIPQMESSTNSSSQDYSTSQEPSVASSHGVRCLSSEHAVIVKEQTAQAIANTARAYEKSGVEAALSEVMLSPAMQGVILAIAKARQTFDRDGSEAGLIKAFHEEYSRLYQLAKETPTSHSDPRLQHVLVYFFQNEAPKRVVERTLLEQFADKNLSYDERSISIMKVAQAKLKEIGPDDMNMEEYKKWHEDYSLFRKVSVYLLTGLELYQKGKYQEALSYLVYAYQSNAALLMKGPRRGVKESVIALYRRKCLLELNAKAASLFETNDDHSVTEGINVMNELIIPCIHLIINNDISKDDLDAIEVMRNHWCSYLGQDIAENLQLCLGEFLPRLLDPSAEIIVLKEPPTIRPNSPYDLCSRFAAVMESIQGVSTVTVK
The procedure, abridged:
as §1

Chain of USP24 (Q9UPU5 whole entry): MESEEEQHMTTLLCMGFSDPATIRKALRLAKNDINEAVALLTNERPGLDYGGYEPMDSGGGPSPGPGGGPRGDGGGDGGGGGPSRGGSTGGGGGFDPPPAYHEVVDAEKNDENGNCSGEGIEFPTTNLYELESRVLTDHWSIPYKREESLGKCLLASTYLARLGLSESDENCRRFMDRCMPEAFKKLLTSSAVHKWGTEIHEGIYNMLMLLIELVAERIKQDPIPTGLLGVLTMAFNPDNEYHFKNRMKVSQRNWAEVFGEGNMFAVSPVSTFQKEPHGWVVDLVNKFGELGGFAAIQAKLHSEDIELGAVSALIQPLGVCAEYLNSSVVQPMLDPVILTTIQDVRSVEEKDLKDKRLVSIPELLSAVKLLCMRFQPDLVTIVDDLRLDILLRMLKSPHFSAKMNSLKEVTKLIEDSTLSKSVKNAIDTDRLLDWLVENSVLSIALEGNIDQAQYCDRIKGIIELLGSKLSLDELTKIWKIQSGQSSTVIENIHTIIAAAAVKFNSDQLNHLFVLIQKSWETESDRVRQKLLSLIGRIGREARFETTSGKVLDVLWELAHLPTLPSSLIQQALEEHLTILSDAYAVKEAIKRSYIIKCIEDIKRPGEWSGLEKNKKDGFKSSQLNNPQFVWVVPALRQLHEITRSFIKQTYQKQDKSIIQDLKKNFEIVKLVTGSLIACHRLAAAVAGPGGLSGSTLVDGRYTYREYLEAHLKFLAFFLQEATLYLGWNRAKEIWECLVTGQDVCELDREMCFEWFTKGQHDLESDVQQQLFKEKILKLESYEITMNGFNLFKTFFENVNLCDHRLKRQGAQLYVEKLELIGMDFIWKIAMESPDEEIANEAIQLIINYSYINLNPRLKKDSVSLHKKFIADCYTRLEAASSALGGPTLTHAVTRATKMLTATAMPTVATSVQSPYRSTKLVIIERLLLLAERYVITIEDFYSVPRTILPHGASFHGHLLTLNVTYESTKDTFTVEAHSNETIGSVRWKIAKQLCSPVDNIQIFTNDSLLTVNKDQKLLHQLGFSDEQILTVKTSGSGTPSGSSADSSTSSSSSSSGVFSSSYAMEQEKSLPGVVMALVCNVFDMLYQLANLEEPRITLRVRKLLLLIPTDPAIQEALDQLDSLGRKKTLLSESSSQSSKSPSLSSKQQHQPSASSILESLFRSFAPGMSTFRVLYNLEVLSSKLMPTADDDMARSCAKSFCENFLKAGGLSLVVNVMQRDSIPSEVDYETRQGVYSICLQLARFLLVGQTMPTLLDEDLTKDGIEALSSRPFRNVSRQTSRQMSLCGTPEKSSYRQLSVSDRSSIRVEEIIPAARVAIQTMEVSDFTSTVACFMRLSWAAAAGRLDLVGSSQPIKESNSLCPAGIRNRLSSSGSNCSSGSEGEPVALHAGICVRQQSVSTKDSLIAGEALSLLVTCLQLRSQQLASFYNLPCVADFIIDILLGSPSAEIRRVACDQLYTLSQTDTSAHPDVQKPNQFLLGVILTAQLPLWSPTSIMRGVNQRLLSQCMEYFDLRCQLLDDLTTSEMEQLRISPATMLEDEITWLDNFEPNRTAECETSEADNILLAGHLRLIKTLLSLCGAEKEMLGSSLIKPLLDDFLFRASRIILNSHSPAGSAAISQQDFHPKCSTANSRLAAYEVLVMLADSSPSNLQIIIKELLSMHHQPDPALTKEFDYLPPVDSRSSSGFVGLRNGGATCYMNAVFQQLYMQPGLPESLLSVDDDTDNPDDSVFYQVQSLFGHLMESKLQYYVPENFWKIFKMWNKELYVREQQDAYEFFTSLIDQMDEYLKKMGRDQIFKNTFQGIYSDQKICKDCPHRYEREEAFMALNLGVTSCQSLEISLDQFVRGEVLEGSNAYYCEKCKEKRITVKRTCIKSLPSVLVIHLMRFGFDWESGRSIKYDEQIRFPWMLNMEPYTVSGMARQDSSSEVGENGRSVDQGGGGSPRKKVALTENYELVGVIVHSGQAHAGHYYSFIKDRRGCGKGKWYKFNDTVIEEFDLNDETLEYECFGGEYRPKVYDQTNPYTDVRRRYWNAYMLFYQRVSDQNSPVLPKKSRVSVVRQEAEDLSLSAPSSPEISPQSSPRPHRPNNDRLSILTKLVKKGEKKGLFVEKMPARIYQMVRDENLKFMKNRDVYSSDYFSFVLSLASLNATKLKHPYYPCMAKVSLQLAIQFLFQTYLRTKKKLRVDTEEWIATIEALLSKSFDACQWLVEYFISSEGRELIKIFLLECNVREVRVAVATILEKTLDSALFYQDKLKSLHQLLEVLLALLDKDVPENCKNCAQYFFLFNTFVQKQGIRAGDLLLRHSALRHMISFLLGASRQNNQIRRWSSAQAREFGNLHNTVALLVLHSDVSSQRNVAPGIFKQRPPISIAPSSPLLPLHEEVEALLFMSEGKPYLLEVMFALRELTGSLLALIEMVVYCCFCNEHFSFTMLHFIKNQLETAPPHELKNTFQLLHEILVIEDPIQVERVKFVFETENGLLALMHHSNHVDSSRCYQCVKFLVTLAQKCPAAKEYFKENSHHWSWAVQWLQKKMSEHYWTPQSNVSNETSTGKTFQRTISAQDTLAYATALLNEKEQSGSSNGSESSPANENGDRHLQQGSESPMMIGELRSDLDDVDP

As for `Cc1ccc(N(CCC#N)C(=O)CCl)cc1C`, the “log2 ratio of Biotin-Ahx-Ub-VS probe labelling” value is -0.203 with USP19; 0.0466 with USP22; -1.05 (active) with USP24; -0.271 in the test with USP25; -0.679 with USP28.
